Reference: PubChem BioAssay (NCI)
This is part of a sample that, as a whole, favours compounds with a hit. Of some 83,000 tested, about 20% had one in any assay.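 Note: values are percent growth. 100 is the growth of untreated cells, values between 100 and 0 indicate rising inhibition; between -100 and 0 indicates cell death.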 Activity calls are given as the source filed them. How the source made its calls: active means growth percent below 10; inactive means the rest.

Columns and labels:
Test in all cases: NCI-60 one-dose screen, 48 h (100 = growth as untreated, 0 = no growth, -100 = all killed)
Conditions in all cases: 10 µM unless noted
HCT-15 colon = tested on: HCT-15 colon
HT29 colon = tested on: HT29 colon
SNB-75 CNS = tested on: SNB-75 CNS
SNB-19 CNS = tested on: SNB-19 CNS
U251 CNS = tested on: U251 CNS
PC-3 prostate = tested on: PC-3 prostate
SK-MEL-5 melanoma = tested on: SK-MEL-5 melanoma
UACC-62 melanoma = tested on: UACC-62 melanoma
LOX IMVI melanoma = tested on: LOX IMVI melanoma
SK-MEL-28 melanoma = tested on: SK-MEL-28 melanoma
SK-MEL-2 melanoma = tested on: SK-MEL-2 melanoma
EKVX NSCLC = tested on: EKVX NSCLC
SN12C renal = tested on: SN12C renal
UO-31 renal = tested on: UO-31 renal
TK-10 renal = tested on: TK-10 renal
ACHN renal = tested on: ACHN renal
CAKI-1 renal = tested on: CAKI-1 renal
A498 renal = tested on: A498 renal
MOLT-4 leukemia = tested on: MOLT-4 leukemia
CCRF-CEM leukemia = tested on: CCRF-CEM leukemia

Measured: growth

Cn1c(-c2c(N)n(CCCN3CCOCC3)c3nc(C#N)c(C#N)nc23)nc2ccccc21
active: ACHN renal -79.1%
inactive: HCT-15 colon 67.1% | HT29 colon 68% | SNB-75 CNS 38.4% | SNB-19 CNS 76.1% | U251 CNS 67.8% | PC-3 prostate 35.5% | SK-MEL-5 melanoma 92.9% | UACC-62 melanoma 77.2% | LOX IMVI melanoma 67.7% | SK-MEL-28 melanoma 59.1% | SK-MEL-2 melanoma 109% | EKVX NSCLC 66.3% | SN12C renal 40.5% | UO-31 renal 12.4% | TK-10 renal 46.8% | CAKI-1 renal 57.6% | A498 renal 90.6% | MOLT-4 leukemia 31.5%

COc1ccc(-c2nc3sccn3c2/C=C/C(=O)c2ccc3c(c2)OCO3)cc1
inactive: HCT-15 colon 59.3% | HT29 colon 85% | SNB-75 CNS 72.3% | SNB-19 CNS 80.6% | U251 CNS 55.1% | PC-3 prostate 58.6% | SK-MEL-5 melanoma 78.7% | UACC-62 melanoma 57.2% | LOX IMVI melanoma 38.4% | SK-MEL-28 melanoma 105% | SK-MEL-2 melanoma 87.4% | EKVX NSCLC 85.4% | SN12C renal 86.1% | UO-31 renal 73.5% | TK-10 renal 119% | ACHN renal 73.3% | CAKI-1 renal 78.3% | A498 renal 113% | CCRF-CEM leukemia 18.3% | MOLT-4 leukemia 37.3%

N#C/C(=C\c1c(-c2ccccc2)[nH]c2ccccc12)C(=O)c1ccc(Cl)cc1
active: SNB-75 CNS -4.21% | SK-MEL-5 melanoma 1.79% | A498 renal -3.53% | CCRF-CEM leukemia 2.19%
inactive: HCT-15 colon 31.1% | HT29 colon 17.3% | SNB-19 CNS 55.3% | U251 CNS 18.6% | PC-3 prostate 32.9% | UACC-62 melanoma 28.6% | LOX IMVI melanoma 44.4% | SK-MEL-28 melanoma 50.9% | SK-MEL-2 melanoma 74.6% | EKVX NSCLC 48.8% | SN12C renal 66.7% | UO-31 renal 47.3% | TK-10 renal 68.3% | ACHN renal 48.9% | CAKI-1 renal 59.6% | MOLT-4 leukemia 45.9%

C=C(C)[C@@H]1CC[C@]2(C(=O)N[C@H](CO)Cc3ccccc3)CC[C@]3(C)[C@H](CC[C@@H]4[C@@]5(C)CCCNC(C)(C)[C@@H]5CC[C@]43C)[C@@H]12
active: HCT-15 colon -82.3% | HT29 colon -86.1% | SNB-75 CNS -95.1% | SNB-19 CNS -88% | U251 CNS -89.7% | PC-3 prostate -84.9% | SK-MEL-5 melanoma -95.5% | UACC-62 melanoma -85.6% | LOX IMVI melanoma -86.2% | SK-MEL-28 melanoma -92.3% | SK-MEL-2 melanoma -92.5% | EKVX NSCLC -84.1% | SN12C renal -83.3% | UO-31 renal -92.6% | TK-10 renal -94.7% | ACHN renal -95.9% | CAKI-1 renal -93.5% | A498 renal -97.9% | CCRF-CEM leukemia -46.7% | MOLT-4 leukemia -62.6%

NC(=NCCCOc1ccc(F)cc1)Nc1ccc(I)cc1
inactive: HCT-15 colon 75.3% | HT29 colon 38.2% | SNB-75 CNS 63.6% | SNB-19 CNS 78.1% | U251 CNS 78.6% | PC-3 prostate 59.1% | SK-MEL-5 melanoma 38.2% | UACC-62 melanoma 82.8% | LOX IMVI melanoma 84.4% | SK-MEL-28 melanoma 88.3% | SK-MEL-2 melanoma 84.1% | EKVX NSCLC 76% | SN12C renal 81% | UO-31 renal 59.2% | TK-10 renal 73% | ACHN renal 73.5% | CAKI-1 renal 74.5% | CCRF-CEM leukemia 79.3% | MOLT-4 leukemia 40.9%

Oc1ccc(OCCOc2ccc(O)cc2)cc1
active: UO-31 renal 4.76% | ACHN renal 6.65%
inactive: HCT-15 colon 38.4% | HT29 colon 86.9% | SNB-75 CNS 73.8% | SNB-19 CNS 79.2% | U251 CNS 49.5% | PC-3 prostate 55.7% | SK-MEL-5 melanoma 26.8% | UACC-62 melanoma 22.5% | LOX IMVI melanoma 36.4% | SK-MEL-28 melanoma 102% | SK-MEL-2 melanoma 81.8% | EKVX NSCLC 75.4% | SN12C renal 59.6% | TK-10 renal 87.9% | CAKI-1 renal 11.4% | A498 renal 100% | CCRF-CEM leukemia 58.8% | MOLT-4 leukemia 60.8%

OCc1cnc2ccccc2c1NC1CCCCCC1
inactive: HCT-15 colon 98.4% | HT29 colon 92.1% | SNB-75 CNS 91.4% | SNB-19 CNS 94.4% | U251 CNS 92.6% | PC-3 prostate 82.2% | SK-MEL-5 melanoma 59.7% | UACC-62 melanoma 81.7% | LOX IMVI melanoma 89.2% | SK-MEL-28 melanoma 102% | SK-MEL-2 melanoma 100% | EKVX NSCLC 78.7% | SN12C renal 93.8% | UO-31 renal 67.1% | TK-10 renal 96.2% | ACHN renal 92.3% | CAKI-1 renal 73.1% | A498 renal 79.4% | CCRF-CEM leukemia 85.1% | MOLT-4 leukemia 91.5%

N#C/C(=C\c1ccc([N+](=O)[O-])s1)c1nc2cc(Cl)ccc2s1
inactive: HT29 colon 33.7% | SNB-75 CNS 49.7% | SNB-19 CNS 12.8% | UACC-62 melanoma 19.5% | SK-MEL-28 melanoma 21.1% | TK-10 renal 34.8% | CAKI-1 renal 43.3% | A498 renal 114%
active: HCT-15 colon -45.9% | U251 CNS 1.57% | PC-3 prostate -0.522% | SK-MEL-5 melanoma -94.4% | LOX IMVI melanoma -29.2% | SK-MEL-2 melanoma -19.6% | EKVX NSCLC 7.23% | SN12C renal -27.5% | UO-31 renal -15.8% | ACHN renal -46.6% | CCRF-CEM leukemia 0.557% | MOLT-4 leukemia 8.53%

O=C1Nc2ccccc2/C1=C\c1c(-c2ccccc2)nc2ccccn12
inactive: HCT-15 colon 29.3% | HT29 colon 21.8% | SNB-75 CNS 38.5% | SNB-19 CNS 55.8% | U251 CNS 62.9% | PC-3 prostate 49.9% | SK-MEL-5 melanoma 17.3% | UACC-62 melanoma 33.4% | LOX IMVI melanoma 37.1% | SK-MEL-28 melanoma 58.6% | SK-MEL-2 melanoma 52.5% | EKVX NSCLC 53.1% | SN12C renal 46.1% | UO-31 renal 48.2% | TK-10 renal 84.4% | ACHN renal 40.9% | CAKI-1 renal 39.2% | A498 renal 28.6% | CCRF-CEM leukemia 37.9%
active: MOLT-4 leukemia 9.8%

Cc1ccc(-c2csc(NC(=O)CSc3nc(-c4ccccc4)cc(=O)[nH]3)n2)cc1
inactive: HCT-15 colon 94.5% | HT29 colon 102% | SNB-75 CNS 96.1% | SNB-19 CNS 87.5% | U251 CNS 92.2% | PC-3 prostate 86.5% | SK-MEL-5 melanoma 87.4% | UACC-62 melanoma 70% | LOX IMVI melanoma 96.5% | SK-MEL-28 melanoma 97.5% | SK-MEL-2 melanoma 89.4% | EKVX NSCLC 90.9% | SN12C renal 94.9% | UO-31 renal 76% | TK-10 renal 108% | ACHN renal 91.7% | CAKI-1 renal 90.7% | A498 renal 97.8% | CCRF-CEM leukemia 88.8% | MOLT-4 leukemia 74.2%

CC(C)(C)[Si](C)(C)OC1[C@@H](O[Si](C)(C)C(C)(C)C)[C@@H](CNC(=O)NC(=O)CCl)O[C@H]1n1cnc2c(NC(=O)Nc3ccccc3)ncnc21 (some centres not stated)
active: HT29 colon -48.1% | SNB-75 CNS -66.2% | SNB-19 CNS 6.83% | U251 CNS -75.6% | PC-3 prostate -36.2% | SK-MEL-5 melanoma -87.7% | UACC-62 melanoma -61.5% | LOX IMVI melanoma -88.1% | SK-MEL-28 melanoma -79.5% | EKVX NSCLC -40.4% | SN12C renal -50.3% | UO-31 renal -75% | ACHN renal -68.6% | CCRF-CEM leukemia -37.9% | MOLT-4 leukemia -43.8%
inactive: HCT-15 colon 37.5% | SK-MEL-2 melanoma 42.7% | TK-10 renal 105% | CAKI-1 renal 37.9% | A498 renal 43.5%

O=C(CCN1CCCC1)c1ccc([N+](=O)[O-])cc1
inactive: HCT-15 colon 100% | HT29 colon 101% | SNB-75 CNS 84% | SNB-19 CNS 116% | U251 CNS 98.4% | PC-3 prostate 99.8% | SK-MEL-5 melanoma 101% | UACC-62 melanoma 105% | LOX IMVI melanoma 102% | SK-MEL-28 melanoma 104% | SK-MEL-2 melanoma 111% | EKVX NSCLC 97.5% | SN12C renal 106% | UO-31 renal 87.3% | TK-10 renal 101% | ACHN renal 106% | CAKI-1 renal 97.3% | A498 renal 92.9% | CCRF-CEM leukemia 103% | MOLT-4 leukemia 113%

NC(=S)N1N=C(c2ccccc2)CC1c1cn(-c2ccccc2)nc1-c1ccc(OCc2ccccc2)cc1 (configuration not stated)
inactive: HCT-15 colon 106% | HT29 colon 95.9% | SNB-75 CNS 95.1% | SNB-19 CNS 97.3% | U251 CNS 97% | PC-3 prostate 89.2% | SK-MEL-5 melanoma 99.4% | UACC-62 melanoma 86.3% | LOX IMVI melanoma 99.3% | SK-MEL-28 melanoma 112% | SK-MEL-2 melanoma 90.4% | EKVX NSCLC 78.3% | SN12C renal 93.2% | UO-31 renal 84.7% | TK-10 renal 102% | ACHN renal 100% | CAKI-1 renal 92.7% | A498 renal 94.5% | CCRF-CEM leukemia 103% | MOLT-4 leukemia 98.7%

CCOC(=O)c1cc(C(=O)c2cc(OC)cc(OC)c2)n2ccc3ccccc3c12
inactive: HCT-15 colon 100% | HT29 colon 101% | SNB-19 CNS 55.2% | U251 CNS 81.8% | PC-3 prostate 99.4% | SK-MEL-5 melanoma 100% | UACC-62 melanoma 91.1% | LOX IMVI melanoma 88.9% | SK-MEL-28 melanoma 107% | SK-MEL-2 melanoma 102% | EKVX NSCLC 94.8% | SN12C renal 81.2% | UO-31 renal 95.3% | TK-10 renal 99.8% | ACHN renal 84.2% | CAKI-1 renal 84.5% | A498 renal 89.3% | CCRF-CEM leukemia 102% | MOLT-4 leukemia 104%
active: SNB-75 CNS -7.31%

Cn1c(N2NC(=O)C(N=Nc3ccc(S(N)(=O)=O)cc3)C2=O)nc(-c2ccco2)c(C#N)c1=O (configuration not stated)
active: MOLT-4 leukemia 4.74%
inactive: HCT-15 colon 61.7% | HT29 colon 85.3% | SNB-75 CNS 64.5% | SNB-19 CNS 99.7% | U251 CNS 96.9% | PC-3 prostate 82.9% | SK-MEL-5 melanoma 98% | UACC-62 melanoma 83.5% | LOX IMVI melanoma 76.8% | SK-MEL-28 melanoma 102% | SK-MEL-2 melanoma 117% | EKVX NSCLC 107% | SN12C renal 92.6% | UO-31 renal 63.2% | TK-10 renal 131% | ACHN renal 81.6% | CAKI-1 renal 69.8% | A498 renal 122%
